# Inconclusive results are not listed. Entries that show only a call come without a potency. Active and inactive are the calls of the source. Calls follow the shape of the dose curve; as a rule, active = well fitted inhibition curve with a large enough effect; inconclusive = small, poorly fitted or top-dose-only effect; inactive = flat fitted curve, though single readings scatter.
# Target: Glutathione peroxidase 1 (Homo sapiens) (UniProt P07203)
# Experiment: Primary qHTS Assay for Inhibitors of Recombinant Selenoprotein Glutathione Peroxidase 1 (GPX1) (AID 1845191); also: potency is read from the fitted curve at half-maximal effect
# Conditions: recombinant GPX1, GR-coupled NADPH fluorescence, 15 min; series mostly up to 48.8 µM
# Outline: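 NADPH consumption tracked by fluorescence at 340/450 nm between t=0 and t=15 min, room temperature. Final mix: 10 nM GPX1, 100 nM glutathione reductase, 1 mM GSH, 0.5 mM NADPH, 0.5 mM cumene hydroperoxide, 0.01% BSA; 30 min compound–enzyme preincubation.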
# Also: nearly all actives have a fitted effect of over 65% in size.
# Sequence of Glutathione peroxidase 1 (Homo sapiens) (P07203 whole entry, looked up): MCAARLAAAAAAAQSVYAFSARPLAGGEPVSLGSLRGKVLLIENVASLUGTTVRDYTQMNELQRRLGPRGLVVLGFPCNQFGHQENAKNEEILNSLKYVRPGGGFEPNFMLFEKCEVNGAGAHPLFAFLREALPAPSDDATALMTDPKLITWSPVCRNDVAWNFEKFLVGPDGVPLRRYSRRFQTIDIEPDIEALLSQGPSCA
row,Structure (SMILES),Potency
1,CC(C)[C@H]1CC[C@H](C)C[C@H]1O,inactive
2,CCCCCCCCC=CCCCCCCCC(=O)NCCOC(=O)CC(C(=O)O)S(=O)(=O)O (centres undefined),inactive
3,Cc1cc2c(F)c(Oc3ncnn4cc(OC[C@@H](C)OC(=O)[C@H](C)N)c(C)c34)ccc2[nH]1,inactive
4,CCn1c(N)c(C(=O)NC)c(=O)c2ccc(C#C[C@@](C)(O)COC)nc21,inactive
5,CN[C@@H]1[C@@H](O)[C@@H](O[C@@H]2[C@@H](O)[C@H](O[C@H]3O[C@H]([C@@H](C)NC)CC[C@H]3N)[C@@H](N)C[C@H]2N)OC[C@]1(C)O,inactive
6,CCC=CCC=CCC=CCCCCCCCC(=O)O,inactive
7,O=C(O)[C@@H]1CCCN1,inactive
8,C=CC1=C(C(=O)O)N2C(=O)[C@@H](NC(=O)/C(=N\OCC(=O)O)c3csc(N)n3)[C@H]2SC1,7.18 µM (active)
9,Cc1ccc(/C=C2\C(=O)C3(C)CCC2C3(C)C)cc1 (centres undefined),inactive
10,NCCNc1ccc(NCCN)c2c1C(=O)c1ccncc1C2=O,inactive
11,C#C[C@]1(O)CC[C@@H]2[C@@H]3CCC4=CCCC[C@@H]4[C@H]3C(=C)C[C@@]21CC,inactive

# Target: Phospholipid hydroperoxide glutathione peroxidase GPX4 (Homo sapiens) (UniProt P36969)
# Experiment: Primary qHTS Assay for Inhibitors of Recombinant Selenoprotein Glutathione Peroxidase 4 (GPX4) (AID 1845192)
# Conditions: recombinant GPX4, GR-coupled NADPH fluorescence, 15 min; series mostly up to 50 µM
# Outline: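 NADPH consumption followed by fluorescence at 340/450 nm, t=0 and after 15 min at room temperature. Reaction started with cumene hydroperoxide (0.5 mM final) after 30 min compound–GPX4 preincubation; final 200 nM GPX4, 100 nM GR, 1 mM GSH, 0.5 mM NADPH.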
# Sequence of Phospholipid hydroperoxide glutathione peroxidase GPX4 (Homo sapiens) (P36969 whole entry, looked up): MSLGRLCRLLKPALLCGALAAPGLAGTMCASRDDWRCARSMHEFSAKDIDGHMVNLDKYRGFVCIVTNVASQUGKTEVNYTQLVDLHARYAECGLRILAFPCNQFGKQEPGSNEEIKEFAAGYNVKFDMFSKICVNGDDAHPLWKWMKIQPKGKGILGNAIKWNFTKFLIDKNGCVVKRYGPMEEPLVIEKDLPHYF
row,Structure (SMILES),Potency
1,CC(C)[C@H]1CC[C@H](C)C[C@H]1O,inactive
2,CCC=CCC=CCC=CCCCCCCCC(=O)O,inactive
3,Cc1ccc(/C=C2\C(=O)C3(C)CCC2C3(C)C)cc1 (centres undefined),inactive

# From PubChem BioAssay (NCATS)
